Here are results for five compounds from PubChem BioAssay.

Each structure is given as a SMILES string. Active and inactive are the calls of the source.

The nature of assay [1]: optical density shifts of acrAB sulA E. coli – strain DRC41, OD650, 48 h, E. coli filamentation inducer project, primary screen (AID 1152).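 Note: E. coli MC1000 strain DRC41 lacking acrAB efflux pump and sulA.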 As to conditions: higher = more signal, called active from +8 up or from −8 down.
Assay [2] can be described thus: probe aLefty1 binding on compound microarray – biochemical, small-molecule microarray, 635/667 nm fluorescence, primary screen (AID 1153).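 Note: score merges spot fluorescence with signal-to-noise ratio from the scanned slide images.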 The settings on record: higher = more signal.
Assay [3] in a line: plasmodial surface anion channel blockers, osmotic lysis – cell-based, P. falciparum Indochina, OD700, 1 h, primary screen (AID 1154). The settings on record: P. falciparum Indochina infected RBC osmotic lysis, higher = more signal, called active from +8 up or from −8 down.
Assay [4] is described as follows: plasmodial surface anion channel blockers, osmotic lysis – cell-based, P. falciparum Indochina, OD700, 2 h, primary screen (AID 1155).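 Note: lysis reports solute entry through the parasite surface anion channel PSAC.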 The settings on record: P. falciparum Indochina infected erythrocytes, higher = more signal, called active from +8 up or from −8 down.
The nature of assay [5]: changes in parasitized red cell lysis, either direction – P. falciparum Indochina, OD700, 3 h, PSAC antagonist project, primary screen (AID 1156). As to conditions: P. falciparum-infected erythrocytes, osmotic lysis, higher = more signal, called active from +8 up or from −8 down.
Assay [6] is described as follows: plasmodial surface anion channel blockers, osmotic lysis – cell-based, P. falciparum Indochina, OD700, 18 h, primary screen (AID 1157). As to conditions: P. falciparum Indochina infected erythrocytes, osmotic lysis OD700, 18 h; higher = more signal, called active from +8 up or from −8 down.
Assay [7] is described as follows: S6 kinase pathway phospho-S6 level changes – cell-based, A549, cytoblot, luminescence, serum-stimulated, primary screen (AID 1158).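 Note: serum-stimulated A549 lung adenocarcinoma cells; signal is phosphorylated S6 detected by cytoblot immunostaining with HRP secondary.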 The settings on record: 5 h, higher = more signal.
Assay [8] concerns the target NADPH oxidase 2 (Homo sapiens) (UniProt P04839). Description: compounds shifting NOX2 Amplex Red fluorescence – cell-based, HEK293-NOX2, PMA-stimulated, NOX inhibitor project, primary screen (AID 1159). Note: test concentration not given here. As to conditions: 45 min, higher = more signal, called active from +8 up or from −8 down.
Assay [9] has as its target NADPH oxidase 4 (Homo sapiens) (UniProt Q9NPH5). Description: compounds shifting NOX4 Amplex Red fluorescence – cell-based, HEK293-NOX4, tetracycline-induced, NOX inhibitor project, primary screen (AID 1160). As to conditions: HEK293-NOX4, Amplex Red H2O2 fluorescence, 45 min; higher = more signal, called active from +8 up or from −8 down.
For assay [10], the target named is NADPH oxidase 5 (Homo sapiens) (UniProt Q96PH1). Description: compounds shifting NOX5 Amplex Red fluorescence – cell-based, HEK293-NOX5, NOX inhibitor project, primary screen (AID 1161). As to conditions: HEK293-NOX5, ionomycin, 45 min, higher = more signal.
NADPH oxidase 5 (Homo sapiens), sequence (Q96PH1 whole entry, looked up): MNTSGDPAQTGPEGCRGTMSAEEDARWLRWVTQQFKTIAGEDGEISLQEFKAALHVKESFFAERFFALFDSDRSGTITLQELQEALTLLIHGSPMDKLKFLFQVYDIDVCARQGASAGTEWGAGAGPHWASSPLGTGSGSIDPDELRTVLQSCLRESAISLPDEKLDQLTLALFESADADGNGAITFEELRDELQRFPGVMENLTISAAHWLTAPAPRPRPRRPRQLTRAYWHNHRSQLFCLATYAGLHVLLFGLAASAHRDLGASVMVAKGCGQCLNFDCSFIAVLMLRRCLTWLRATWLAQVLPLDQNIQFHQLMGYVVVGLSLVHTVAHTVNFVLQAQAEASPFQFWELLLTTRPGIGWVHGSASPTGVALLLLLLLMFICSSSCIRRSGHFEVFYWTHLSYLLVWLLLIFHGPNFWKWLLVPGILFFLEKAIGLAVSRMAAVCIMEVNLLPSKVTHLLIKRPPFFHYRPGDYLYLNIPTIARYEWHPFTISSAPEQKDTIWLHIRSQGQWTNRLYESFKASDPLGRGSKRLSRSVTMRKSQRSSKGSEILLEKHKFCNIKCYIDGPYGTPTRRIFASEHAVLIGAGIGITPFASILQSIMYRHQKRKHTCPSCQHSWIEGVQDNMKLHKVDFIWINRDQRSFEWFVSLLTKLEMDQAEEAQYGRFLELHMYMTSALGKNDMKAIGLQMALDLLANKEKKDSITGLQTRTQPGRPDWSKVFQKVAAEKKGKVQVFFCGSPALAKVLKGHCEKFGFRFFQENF
Assay [11] can be described thus: compound effects on lung adenocarcinoma cell viability – A549, calcein-AM fluorescence, 48 h, basal, profiling panel (AID 1162). Note: test concentration not given here. The settings on record: higher = more signal.
A short description of assay [12]: compound effects on differentiated 3T3-L1 adipocyte viability – cell-based, 3T3-L1 adipocytes, calcein-AM fluorescence, 48 h, basal, profiling panel (AID 1163). Note: test concentration not given here. As to conditions: 3T3-L1 adipocytes viability, higher = more signal.
A short description of assay [13]: compound effects on hepatocellular carcinoma cell viability – HepG2, calcein-AM fluorescence, 48 h, basal, profiling panel (AID 1164). Note: test concentration not given here. As to conditions: higher = more signal.
Assay [14] is described as follows: compound effects on multiple myeloma cell viability – MM1S, calcein-AM fluorescence, 48 h, basal, profiling panel (AID 1165). Note: test concentration not given here. As to conditions: higher = more signal.
A short description of assay [15]: calcein-AM signal in unstimulated myeloma cells – cell-based, calcein-AM fluorescence, 48 h, PK04 Diversity Set, profiling panel (AID 1166).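 Note: cells grown under basal conditions without added stimulus; test concentration not given here.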 As to conditions: RPMI8226 myeloma viability, higher = more signal.
The nature of assay [16]: JC-1 mitochondrial signal, unstimulated HepG2 cells – cell-based, JC-1 fluorescence, 24 h, 100 nL compound, profiling panel (AID 1167). Note: test concentration not given here. As to conditions: HepG2 mitochondrial potential, higher = more signal.
A short description of assay [17]: JC-1 mitochondrial signal, unstimulated adipocytes – cell-based, JC-1 fluorescence, 3T3-L1 adipocytes, 24 h, 100 nL compound, profiling panel (AID 1168). Note: test concentration not given here. The settings on record: JC-1 mitochondrial fluorescence, higher = more signal, called active from +8 up or from −8 down.
Assay [18] is described as follows: JC-1 mitochondrial signal, unstimulated myeloma cells – cell-based, JC-1 fluorescence, RPMI8226, 24 h, 100 nL compound, profiling panel (AID 1169). Note: test concentration not given here. As to conditions: JC-1 mitochondrial potential fluorescence, higher = more signal.
The nature of assay [19]: JC-1 mitochondrial signal, unstimulated MM1S myeloma – cell-based, JC-1 fluorescence, 24 h, 100 nL compound, profiling panel (AID 1170). Note: test concentration not given here. The settings on record: MM1S mitochondrial potential, higher = more signal.
The nature of assay [20]: resazurin metabolic signal in A549 cells – cell-based, resazurin fluorescence, 24 h, PK04 Diversity Set, profiling panel (AID 1171). Note: test concentration not given here. As to conditions: A549 viability, higher = more signal, called active from +8 up or from −8 down. For orientation: The colour change of resazurin is a common sign of viable cells or microbes.

NADPH oxidase 4 (Homo sapiens), sequence (Q9NPH5 whole entry, looked up): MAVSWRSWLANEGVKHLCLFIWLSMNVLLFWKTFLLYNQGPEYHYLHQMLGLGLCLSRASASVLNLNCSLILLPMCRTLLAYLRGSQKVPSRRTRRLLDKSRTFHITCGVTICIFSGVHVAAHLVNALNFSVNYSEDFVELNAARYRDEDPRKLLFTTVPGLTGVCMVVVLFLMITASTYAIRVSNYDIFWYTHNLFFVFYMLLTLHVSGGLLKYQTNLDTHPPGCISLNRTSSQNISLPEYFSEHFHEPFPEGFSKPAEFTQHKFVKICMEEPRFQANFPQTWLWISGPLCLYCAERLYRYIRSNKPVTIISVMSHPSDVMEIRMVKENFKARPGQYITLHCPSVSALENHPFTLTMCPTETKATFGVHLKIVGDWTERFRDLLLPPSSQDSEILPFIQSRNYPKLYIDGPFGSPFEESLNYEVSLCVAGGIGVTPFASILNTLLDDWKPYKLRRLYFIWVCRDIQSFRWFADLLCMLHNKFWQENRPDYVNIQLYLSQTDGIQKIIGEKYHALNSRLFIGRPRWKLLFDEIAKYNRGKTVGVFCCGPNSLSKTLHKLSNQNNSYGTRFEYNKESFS
NADPH oxidase 2 (Homo sapiens), sequence (P04839 whole entry, looked up): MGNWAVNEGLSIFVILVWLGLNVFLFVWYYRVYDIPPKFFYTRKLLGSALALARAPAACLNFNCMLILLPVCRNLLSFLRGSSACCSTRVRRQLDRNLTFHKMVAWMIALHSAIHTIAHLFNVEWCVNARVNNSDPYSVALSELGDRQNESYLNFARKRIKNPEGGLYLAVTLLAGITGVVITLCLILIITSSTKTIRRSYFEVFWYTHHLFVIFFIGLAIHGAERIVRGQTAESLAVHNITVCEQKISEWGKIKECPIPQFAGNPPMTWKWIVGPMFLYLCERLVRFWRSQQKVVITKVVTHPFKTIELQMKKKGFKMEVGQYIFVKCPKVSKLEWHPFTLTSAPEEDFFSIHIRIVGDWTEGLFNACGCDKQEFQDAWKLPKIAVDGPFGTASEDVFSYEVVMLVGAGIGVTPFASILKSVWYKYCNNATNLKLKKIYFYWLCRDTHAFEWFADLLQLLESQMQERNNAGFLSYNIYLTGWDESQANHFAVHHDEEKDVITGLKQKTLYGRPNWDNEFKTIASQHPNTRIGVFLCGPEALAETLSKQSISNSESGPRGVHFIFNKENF

Consider `COC(=O)[C@@H]1CC[C@H](C)[C@@H](c2ccc(C)cc2)N1C(=O)c1ccc(C=NO[C@H](C)c2cn([C@H](CO)Cc3ccccc3)nn2)cc1`, for which the z-score in assay [1] was -0.25 (inactive); in assay [3], 18.8 (active); in assay [4], 2.92 (inactive); in assay [5] it was 1.91 (inactive); in [6] it was 1.25 (inactive); in assay [7], -0.0872. For the same compound, the z-score in assay [8] is -0.0504 (inactive); in assay [9], -0.591 (inactive); in assay [10] it was -1.71; in assay [11], 0.354; in [12], 0.747; in [13], -1.31. Further, the z-score in [14] is 0.005; in assay [15], -2.98; in [16] it was -0.701; in [17] it was -1.55 (inactive); in [18], -0.041; in assay [19], 0.697. In addition, the z-score in assay [20] was -0.0166 (inactive). For the same compound, in assay [2], the composite z-score came out at 0.342.

As for `CO[C@@H]1COC(=O)[C@@H]2CCCN2C(=O)[C@@H](C)COC(=O)CC=C[C@H]1C`, the z-score in assay [1] is -0.481 (inactive); in [3], 0.202 (inactive); in assay [4] it was -0.116 (inactive); in assay [5], 0.601 (inactive); in assay [6], 0.0246 (inactive); in assay [7], -0.641. Also, the z-score in assay [8] was -0.48 (inactive); in assay [9] it was 0.393 (inactive); in [10], 0.0919; in [11], -1.06; in [12], -0.11; in assay [13] it was -0.321. Besides, the z-score is 0.0099 in assay [14]; -0.748 in assay [15]; -0.2 in assay [16]; -1.49 (inactive) in [17]; -0.0504 in assay [18]; -0.684 in assay [19]. Moreover, the z-score in assay [20] was 0.948 (inactive). In assay [2], this compound gave a composite z-score of 0.0553.

As to `O=C1[C@H]2[C@H]3[C@H](O)[C@H](O)CC(=NOCc4ccccc4)[C@@H]3CC[C@H]2C(=O)N1c1ccc(F)cc1F`, the z-score in [1] was -0.246 (inactive); in assay [3], 1.17 (inactive); in assay [4] it was -0.56 (inactive); in assay [5], 0.512 (inactive); in assay [6], -1.36 (inactive); in assay [7], 2.35. Further, the z-score in assay [8] was -0.409 (inactive); in assay [9], 0.18 (inactive); in assay [10], 0.343; in assay [11], 0.504; in [12] it was -0.23; in [13] it was 0.688. Besides, the z-score in [14] is 0.635; in assay [15] it was 1.13; in assay [16] it was 1.51; in assay [17], -0.371 (inactive); in assay [18] it was -0.261; in assay [19], -1.57. For the same compound, in [20], the z-score is -1.03 (inactive). Moreover, the composite z-score in assay [2] is -0.391.

Regarding `CCOC(=O)CCN1C(=O)[C@H]2[C@H]3[C@H](O)[C@H](O)CC(=NOCc4ccccc4)[C@H]3CC[C@H]2C1=O`, the z-score in assay [1] is 1.02 (inactive); in [3], 3.06 (inactive); in assay [4] it was 0.939 (inactive); in assay [5], -0.35 (inactive); in [6], 0.451 (inactive); in assay [7], -0.578. Besides, the z-score in [8] was -0.43 (inactive); in assay [9], 0.622 (inactive); in assay [10], 0.279; in assay [11], 0.14; in assay [12], -1.08; in assay [13] it was -0.416. Further, the z-score in assay [14] is 0.0807; in assay [15] it was -0.273; in assay [16] it was 0.239; in [17] it was 0.392 (inactive); in assay [18], -0.508; in [19], -1.22. The z-score in [20] was -0.553 (inactive). In addition, the composite z-score in assay [2] amounted to 0.914.

Regarding `COc1cccc([C@H]2Oc3ccc(OC)cc3C(=NOC(C)CN3CCCCc4nc(C)c(C)cc43)[C@@H]2O)c1` (stereo not given in full), the z-score in assay [1] was 0.751 (inactive); in assay [3], 1.82 (inactive); in [4] it was 0.59 (inactive); in assay [5], 0.32 (inactive); in [6], 0.342 (inactive); in assay [7], -0.887. The z-score in assay [8] is -2.44 (inactive); in assay [9], -0.284 (inactive); in assay [10], -0.892; in [11], 0.217; in [12], -0.527; in assay [13], 0.0117. Also, the z-score in assay [14] is -1.02; in [15], -0.836; in assay [16] it was -0.108; in [17], -0.832 (inactive); in [18], -0.00251; in assay [19], -0.144. The z-score in assay [20] is -0.565 (inactive). In [2], this compound displayed a composite z-score of -0.103.
